Reference: the supplement of paper PMC11732987, “Enantioselective OTUD7B fragment discovery through chemoproteomics screening and high-throughput optimisation” (Communications Chemistry, 2025)

Key:
Assay in all cases: log2 ratio of Biotin-Ahx-Ub-VS probe labelling (fragment/DMSO); higher = less target engagement (more negative = stronger competition), active = hit call of the paper (q ≤ 0.05, log2 ratio ≤ -1)
Conditions in all cases: compound concentration: 200 uM; treatment time: 3 h
USP34 = USP34 (UniProt Q70CQ2)
USP34, sequence (Q70CQ2 whole entry, the tested form may be a part): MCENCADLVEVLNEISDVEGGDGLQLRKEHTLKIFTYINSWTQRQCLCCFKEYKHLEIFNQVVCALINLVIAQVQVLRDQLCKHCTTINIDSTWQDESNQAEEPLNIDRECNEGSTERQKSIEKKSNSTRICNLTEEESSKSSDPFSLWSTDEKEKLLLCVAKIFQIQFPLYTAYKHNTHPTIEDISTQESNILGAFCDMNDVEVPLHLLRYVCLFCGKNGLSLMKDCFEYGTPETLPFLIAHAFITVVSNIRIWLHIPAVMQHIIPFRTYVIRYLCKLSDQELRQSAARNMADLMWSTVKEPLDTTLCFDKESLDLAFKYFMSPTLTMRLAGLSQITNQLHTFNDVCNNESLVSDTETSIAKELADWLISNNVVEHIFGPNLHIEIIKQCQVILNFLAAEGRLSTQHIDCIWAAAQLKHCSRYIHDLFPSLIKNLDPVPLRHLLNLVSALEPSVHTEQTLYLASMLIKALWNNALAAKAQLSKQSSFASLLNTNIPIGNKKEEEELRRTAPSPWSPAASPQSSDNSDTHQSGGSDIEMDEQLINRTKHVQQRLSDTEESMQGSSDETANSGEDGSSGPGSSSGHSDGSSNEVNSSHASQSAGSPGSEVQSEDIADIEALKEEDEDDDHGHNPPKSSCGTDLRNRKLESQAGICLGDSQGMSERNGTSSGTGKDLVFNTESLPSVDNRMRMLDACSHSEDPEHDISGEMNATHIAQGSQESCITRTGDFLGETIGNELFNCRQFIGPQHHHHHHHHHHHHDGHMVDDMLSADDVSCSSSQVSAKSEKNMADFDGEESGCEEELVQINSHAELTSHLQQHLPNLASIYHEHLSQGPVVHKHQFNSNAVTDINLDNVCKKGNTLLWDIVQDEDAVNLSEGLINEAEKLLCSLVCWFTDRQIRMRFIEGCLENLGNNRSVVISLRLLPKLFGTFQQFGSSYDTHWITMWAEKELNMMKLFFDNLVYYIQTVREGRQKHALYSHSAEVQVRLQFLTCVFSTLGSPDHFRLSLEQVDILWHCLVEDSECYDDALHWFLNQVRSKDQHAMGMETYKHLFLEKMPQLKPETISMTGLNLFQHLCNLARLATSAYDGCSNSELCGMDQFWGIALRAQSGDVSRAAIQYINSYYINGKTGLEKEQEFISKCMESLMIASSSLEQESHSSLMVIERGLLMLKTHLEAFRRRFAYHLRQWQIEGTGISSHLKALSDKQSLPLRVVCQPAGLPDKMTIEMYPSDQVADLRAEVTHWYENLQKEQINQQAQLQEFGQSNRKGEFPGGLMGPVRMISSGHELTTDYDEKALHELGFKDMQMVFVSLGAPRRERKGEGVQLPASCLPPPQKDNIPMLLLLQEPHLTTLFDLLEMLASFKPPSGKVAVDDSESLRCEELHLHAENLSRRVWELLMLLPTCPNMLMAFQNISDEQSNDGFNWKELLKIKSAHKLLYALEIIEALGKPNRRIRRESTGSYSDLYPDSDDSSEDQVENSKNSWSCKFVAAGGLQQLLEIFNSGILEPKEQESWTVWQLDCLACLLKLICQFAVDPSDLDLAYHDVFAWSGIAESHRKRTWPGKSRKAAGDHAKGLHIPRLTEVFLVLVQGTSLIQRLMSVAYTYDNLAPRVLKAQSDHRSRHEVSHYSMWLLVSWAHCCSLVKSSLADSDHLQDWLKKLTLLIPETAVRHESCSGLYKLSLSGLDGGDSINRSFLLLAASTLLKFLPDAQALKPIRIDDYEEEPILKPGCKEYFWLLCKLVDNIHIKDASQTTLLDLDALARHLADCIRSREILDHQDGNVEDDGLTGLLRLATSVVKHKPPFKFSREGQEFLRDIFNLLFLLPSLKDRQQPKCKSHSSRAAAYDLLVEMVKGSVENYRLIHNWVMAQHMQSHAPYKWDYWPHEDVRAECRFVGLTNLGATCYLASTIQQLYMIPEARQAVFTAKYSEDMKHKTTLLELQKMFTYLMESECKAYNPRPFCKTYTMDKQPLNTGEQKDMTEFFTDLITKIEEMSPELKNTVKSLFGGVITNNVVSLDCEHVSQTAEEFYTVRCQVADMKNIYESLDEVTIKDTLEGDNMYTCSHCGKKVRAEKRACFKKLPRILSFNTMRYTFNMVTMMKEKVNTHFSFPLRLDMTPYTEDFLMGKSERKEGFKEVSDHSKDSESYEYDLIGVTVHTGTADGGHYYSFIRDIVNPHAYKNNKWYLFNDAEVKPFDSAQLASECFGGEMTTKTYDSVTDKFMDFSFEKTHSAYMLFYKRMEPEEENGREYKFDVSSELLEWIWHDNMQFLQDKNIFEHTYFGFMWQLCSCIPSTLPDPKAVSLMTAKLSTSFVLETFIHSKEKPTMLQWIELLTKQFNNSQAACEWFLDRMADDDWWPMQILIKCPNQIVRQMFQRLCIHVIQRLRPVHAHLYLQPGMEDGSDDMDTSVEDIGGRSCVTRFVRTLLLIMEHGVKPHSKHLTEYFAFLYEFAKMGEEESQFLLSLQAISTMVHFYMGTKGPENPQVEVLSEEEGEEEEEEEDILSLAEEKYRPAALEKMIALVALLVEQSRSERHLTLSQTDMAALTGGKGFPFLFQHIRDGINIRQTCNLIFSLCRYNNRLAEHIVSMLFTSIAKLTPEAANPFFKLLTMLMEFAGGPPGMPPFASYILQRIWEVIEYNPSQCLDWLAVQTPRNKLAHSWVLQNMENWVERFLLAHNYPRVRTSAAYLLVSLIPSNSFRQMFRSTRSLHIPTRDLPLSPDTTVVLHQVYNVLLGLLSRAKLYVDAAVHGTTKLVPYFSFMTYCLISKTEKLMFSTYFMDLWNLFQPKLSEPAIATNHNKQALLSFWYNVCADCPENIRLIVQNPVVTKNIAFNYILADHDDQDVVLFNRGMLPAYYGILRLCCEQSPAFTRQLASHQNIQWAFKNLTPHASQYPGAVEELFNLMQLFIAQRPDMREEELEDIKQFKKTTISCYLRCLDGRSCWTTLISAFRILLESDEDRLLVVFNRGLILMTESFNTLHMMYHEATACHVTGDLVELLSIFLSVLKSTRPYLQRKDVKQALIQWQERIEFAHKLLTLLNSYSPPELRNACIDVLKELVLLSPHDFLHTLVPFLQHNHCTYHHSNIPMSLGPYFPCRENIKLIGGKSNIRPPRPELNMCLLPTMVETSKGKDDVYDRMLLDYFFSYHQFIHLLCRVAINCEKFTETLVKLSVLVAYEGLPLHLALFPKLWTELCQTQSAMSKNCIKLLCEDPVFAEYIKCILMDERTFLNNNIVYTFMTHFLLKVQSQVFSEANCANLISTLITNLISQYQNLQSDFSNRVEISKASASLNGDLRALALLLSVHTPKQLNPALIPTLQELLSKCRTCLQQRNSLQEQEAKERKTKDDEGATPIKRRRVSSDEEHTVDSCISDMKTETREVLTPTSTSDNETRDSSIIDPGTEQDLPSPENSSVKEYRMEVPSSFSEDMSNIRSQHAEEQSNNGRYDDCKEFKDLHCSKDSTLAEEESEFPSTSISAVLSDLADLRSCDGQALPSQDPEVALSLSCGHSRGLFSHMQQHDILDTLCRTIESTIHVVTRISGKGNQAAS
Procedure, shortened: (§1)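 Average log2 ratios of fragment over vehicle were obtained by unpaired t-test from global-median-normalised Spectronaut label-free quantities. Proteins with ≥2 unique peptides were included. HEK293T lysate (495 µg per sample) was treated in triplicate with fragment at 200 µM or vehicle for 3 h, then with Biotin-Ahx-Ub-VS at 0.5 µM final for 1 h, and labelled DUBs were NeutrAvidin-enriched and run by diaPASEF LC-MS/MS.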

USP36 = target: T1, USP36 (UniProt Q9P275)
T1 sequence (whole entry): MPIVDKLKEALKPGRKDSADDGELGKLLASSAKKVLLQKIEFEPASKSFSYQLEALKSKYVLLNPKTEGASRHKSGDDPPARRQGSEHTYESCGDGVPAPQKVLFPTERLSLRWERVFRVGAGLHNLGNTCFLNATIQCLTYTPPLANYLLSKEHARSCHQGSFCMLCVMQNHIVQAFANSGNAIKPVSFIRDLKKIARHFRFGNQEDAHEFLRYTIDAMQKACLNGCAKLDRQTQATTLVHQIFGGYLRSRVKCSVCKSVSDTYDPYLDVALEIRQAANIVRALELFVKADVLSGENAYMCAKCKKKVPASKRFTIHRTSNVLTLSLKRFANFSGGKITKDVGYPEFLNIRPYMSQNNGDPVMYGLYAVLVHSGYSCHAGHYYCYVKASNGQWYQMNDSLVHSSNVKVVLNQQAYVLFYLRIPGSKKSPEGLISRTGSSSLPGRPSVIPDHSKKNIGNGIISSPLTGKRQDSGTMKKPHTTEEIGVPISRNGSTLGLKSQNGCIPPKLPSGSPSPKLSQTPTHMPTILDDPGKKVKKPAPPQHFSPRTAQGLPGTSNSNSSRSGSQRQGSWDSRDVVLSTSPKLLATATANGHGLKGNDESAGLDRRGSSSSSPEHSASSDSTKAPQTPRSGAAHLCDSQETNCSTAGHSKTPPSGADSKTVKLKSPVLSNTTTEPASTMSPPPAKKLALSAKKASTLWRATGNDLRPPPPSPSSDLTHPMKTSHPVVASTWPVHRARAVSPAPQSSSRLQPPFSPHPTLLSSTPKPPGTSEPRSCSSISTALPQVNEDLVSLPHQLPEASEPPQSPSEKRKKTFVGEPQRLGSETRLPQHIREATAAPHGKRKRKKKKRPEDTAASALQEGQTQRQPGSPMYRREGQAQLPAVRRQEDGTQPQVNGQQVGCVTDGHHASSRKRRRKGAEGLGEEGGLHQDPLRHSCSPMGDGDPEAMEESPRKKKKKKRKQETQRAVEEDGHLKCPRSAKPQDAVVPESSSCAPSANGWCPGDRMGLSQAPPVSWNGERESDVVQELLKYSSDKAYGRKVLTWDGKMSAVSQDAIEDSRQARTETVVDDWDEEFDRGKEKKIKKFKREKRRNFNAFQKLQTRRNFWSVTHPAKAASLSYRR
Procedure, shortened: as §1

USP38 = target: T2, USP38 (UniProt Q8NB14)
T2 sequence (whole entry): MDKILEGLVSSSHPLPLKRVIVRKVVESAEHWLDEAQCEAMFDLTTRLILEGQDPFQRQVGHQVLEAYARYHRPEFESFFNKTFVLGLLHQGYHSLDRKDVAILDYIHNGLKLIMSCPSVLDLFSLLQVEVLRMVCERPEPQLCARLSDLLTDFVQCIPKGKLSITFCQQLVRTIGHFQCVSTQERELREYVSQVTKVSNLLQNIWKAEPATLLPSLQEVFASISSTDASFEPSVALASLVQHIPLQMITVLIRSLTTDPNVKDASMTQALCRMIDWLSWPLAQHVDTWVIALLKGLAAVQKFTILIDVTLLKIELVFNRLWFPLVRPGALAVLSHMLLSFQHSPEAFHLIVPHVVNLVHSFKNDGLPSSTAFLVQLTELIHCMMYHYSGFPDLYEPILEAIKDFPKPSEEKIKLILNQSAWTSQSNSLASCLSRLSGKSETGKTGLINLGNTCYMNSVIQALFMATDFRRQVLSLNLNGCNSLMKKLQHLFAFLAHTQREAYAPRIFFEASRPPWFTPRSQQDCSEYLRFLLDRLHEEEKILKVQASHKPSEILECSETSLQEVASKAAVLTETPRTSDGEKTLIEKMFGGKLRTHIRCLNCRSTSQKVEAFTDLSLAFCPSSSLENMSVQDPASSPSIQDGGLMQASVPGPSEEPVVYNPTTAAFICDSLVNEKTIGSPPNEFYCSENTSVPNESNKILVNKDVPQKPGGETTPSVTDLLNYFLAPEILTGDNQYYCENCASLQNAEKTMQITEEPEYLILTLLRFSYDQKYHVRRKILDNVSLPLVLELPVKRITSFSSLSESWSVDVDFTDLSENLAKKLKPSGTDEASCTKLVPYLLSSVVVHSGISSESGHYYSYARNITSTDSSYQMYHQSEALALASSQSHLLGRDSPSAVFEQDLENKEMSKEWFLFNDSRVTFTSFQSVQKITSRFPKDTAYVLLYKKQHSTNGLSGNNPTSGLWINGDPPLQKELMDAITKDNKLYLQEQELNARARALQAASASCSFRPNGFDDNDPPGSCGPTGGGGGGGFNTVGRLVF
Procedure, shortened: as §1

USP39 = target: T3, USP39 (UniProt Q53GS9)
T3 sequence (whole entry): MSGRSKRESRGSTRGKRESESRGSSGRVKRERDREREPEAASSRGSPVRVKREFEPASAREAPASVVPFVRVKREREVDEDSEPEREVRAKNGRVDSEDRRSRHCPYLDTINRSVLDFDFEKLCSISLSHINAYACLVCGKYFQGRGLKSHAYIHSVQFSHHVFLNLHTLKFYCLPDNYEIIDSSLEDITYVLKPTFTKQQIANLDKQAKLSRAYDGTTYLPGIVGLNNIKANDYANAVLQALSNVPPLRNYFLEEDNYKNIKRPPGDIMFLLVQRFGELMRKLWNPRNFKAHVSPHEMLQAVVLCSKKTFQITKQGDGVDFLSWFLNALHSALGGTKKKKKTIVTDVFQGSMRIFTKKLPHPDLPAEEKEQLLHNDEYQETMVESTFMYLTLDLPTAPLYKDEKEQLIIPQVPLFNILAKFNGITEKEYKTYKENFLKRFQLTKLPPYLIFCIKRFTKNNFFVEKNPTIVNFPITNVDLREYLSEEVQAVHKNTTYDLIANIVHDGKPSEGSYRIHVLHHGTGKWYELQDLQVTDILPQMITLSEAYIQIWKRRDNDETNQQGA
Procedure, shortened: as §1

USP4 = target: T4, USP4 (UniProt Q13107)
T4 sequence (whole entry): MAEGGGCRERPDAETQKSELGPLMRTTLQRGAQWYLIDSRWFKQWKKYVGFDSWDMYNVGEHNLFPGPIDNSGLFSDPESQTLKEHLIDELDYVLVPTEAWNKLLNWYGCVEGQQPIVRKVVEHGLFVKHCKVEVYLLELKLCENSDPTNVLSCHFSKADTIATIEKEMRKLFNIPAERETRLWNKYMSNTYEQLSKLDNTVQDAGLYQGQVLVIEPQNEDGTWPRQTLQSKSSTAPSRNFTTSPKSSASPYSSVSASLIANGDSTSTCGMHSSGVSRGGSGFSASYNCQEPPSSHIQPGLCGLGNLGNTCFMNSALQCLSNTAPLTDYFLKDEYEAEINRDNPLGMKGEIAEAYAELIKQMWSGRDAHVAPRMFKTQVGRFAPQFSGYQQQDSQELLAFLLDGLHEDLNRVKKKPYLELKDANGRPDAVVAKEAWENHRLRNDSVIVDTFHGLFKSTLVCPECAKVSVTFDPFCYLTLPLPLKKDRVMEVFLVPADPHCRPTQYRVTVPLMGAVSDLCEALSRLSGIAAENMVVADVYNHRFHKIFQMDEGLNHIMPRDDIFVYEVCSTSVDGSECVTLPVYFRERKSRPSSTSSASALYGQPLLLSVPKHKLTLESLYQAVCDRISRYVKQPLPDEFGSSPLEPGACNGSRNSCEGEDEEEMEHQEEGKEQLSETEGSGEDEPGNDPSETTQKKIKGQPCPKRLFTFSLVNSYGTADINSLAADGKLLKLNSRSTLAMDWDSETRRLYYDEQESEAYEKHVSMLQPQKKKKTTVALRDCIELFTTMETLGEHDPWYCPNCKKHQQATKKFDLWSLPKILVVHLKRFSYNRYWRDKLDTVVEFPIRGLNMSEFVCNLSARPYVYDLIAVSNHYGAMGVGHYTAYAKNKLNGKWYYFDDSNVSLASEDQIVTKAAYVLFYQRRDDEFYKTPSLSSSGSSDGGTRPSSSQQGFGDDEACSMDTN
Procedure, shortened: as §1

Measured: log2 ratio of Biotin-Ahx-Ub-VS probe labelling

Cc1nc(CN2CCN(C(=O)CCl)CC2)cs1
inactive: USP34 0.0453 | USP36 -0.0366 | USP38 -0.217 | USP39 -0.381 | USP4 -0.261
